Here are results for 38 compounds from PubChem BioAssay AID1508621 (National Center for Advancing Translational Sciences (NCATS), 2021).

Inconclusive results are not listed. Activity calls are given as the source filed them. Calls follow the shape of the dose curve; as a rule, active = well fitted inhibition curve with a large enough effect; inconclusive = small, poorly fitted or top-dose-only effect; inactive = no such curve, though single readings can be large or run the other way.
Potency is read from the fitted curve at half-maximal effect.

The assay can be described thus: Confirmatory qHTS for Identification of Small Molecule Inhibitors of Huntingtin Promoter Activity. Also: nearly all actives have a fitted effect of over 65% in size.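 As to activity change, negative = inhibition: 0% = vehicle control and -100% = zero luminescence signal.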 The settings on record: HEK293 HTT promoter firefly luciferase reporter, 24 h; series mostly up to 57.5 µM; activity change, negative = inhibition: at the top concentration. In a few lines:
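2,500 luciferase reporter HEK293 cells/well; 24 h culture; cpds up to 57.5 uM final, PTC124 50 uM ctrl; 24 h, 37C; Dual-Glo FLuc reagent, 10 min RT; lum. Norm.: vehicle 0%, zero RLU -100%.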
Take `COC(=O)C1=C(C)NC(C)=C(C(=O)OCC(C)=O)C1c1ccccc1[N+](=O)[O-]` (stereo not drawn): the “activity change, negative = inhibition” value is 7.3% (inactive). With `O=C(NCc1cccc(Cl)c1)C1CCCN(c2nn3cc(-c4ccc(F)cc4)nc3s2)C1` (stereo not drawn), the Potency was 12 µM (active). On to `CO[C@H]1C=CC=C(C)C(=O)NC2=CC(=O)C(NCCN(C)C)=C(C[C@@H](C)C[C@H](OC)[C@@H](O)[C@@H](C)C=C(C)[C@@H]1OC(N)=O)C2=O`, for which the “activity change, negative = inhibition” value is 10.9% (inactive). `FC(F)(F)c1cccc(Nc2nc3nonc3nc2Nc2ccc(Cl)cc2)c1`: the Potency is 0.379 µM (active).

Take `CCOC(=O)c1ccc(C#Cc2ccc3c(c2)C(C)(C)CCS3)nc1`: the “activity change, negative = inhibition” value was -21.2% (inactive).

`CCN(CCCNC(=O)c1cc2cc3ccc(C)cc3nc2s1)c1ccccc1`: the “activity change, negative = inhibition” value is -14.1% (inactive).

For the compound `CCc1c(C)sc2c1CCN(Cc1ccc(F)cc1)C2c1ccccc1` (stereo not drawn), the “activity change, negative = inhibition” value was -16.4% (inactive). `Cc1ccc(C2=CC(c3ccc(Cl)cc3)n3nc(-c4ccc(C)cc4)nc3N2)cc1` (stereo not drawn): the “activity change, negative = inhibition” value is -24.2% (inactive). Consider `Cc1ccc(CNC(=O)c2c(Nc3c(C)cccc3C)sc(C(=O)c3ccccc3)c2N)cc1`, for which the Potency was 9.53 µM (active). Consider `CN(C)Cc1ccc(-c2nc3cccc4c3n2CCNC4=O)cc1`, for which the “activity change, negative = inhibition” value was -26.9% (inactive). `CC[C@@H]1C(=O)N(C)c2cnc(Nc3ccc(C(=O)NC4CCC(N5CCN(CC6CC6)CC5)CC4)cc3OC)nc2N1C(C)C` (stereo partly drawn): the “activity change, negative = inhibition” value is 11.8% (inactive). On to `CCN(CC)CCNC(=O)c1c(C)[nH]c(C=C2C(=O)Nc3ccc(F)cc32)c1C`, for which the “activity change, negative = inhibition” value was 2.34% [at 115 µM] (inactive).

In the case of `COc1ccc(NC(=O)Cn2c(SCc3ccc(F)cc3)nc3cccnc32)cc1OC`, the “activity change, negative = inhibition” value is -9.83% (inactive). `CCc1ccc(NC(=O)Nc2cn(C)c(=O)c3ccccc23)cc1`: the “activity change, negative = inhibition” value was -22.2% (inactive).

With `O=C(CSc1nccn1Cc1ccco1)Nc1cc(C(F)(F)F)ccc1Cl`, the “activity change, negative = inhibition” value is -16% (inactive). In the case of `Cc1oc(-c2cccc(Cl)c2)nc1CN1CCC(C(=O)NCCCN2CCN(c3ccc(F)cc3)CC2)CC1`, the Potency is 13.5 µM (active). Still for that read-out and setting: the value for `CC(=O)N1CCCc2cc(S(=O)(=O)N3CCCC(C(=O)N4CCN(c5ccccc5)CC4)C3)ccc21` (stereo not drawn) was 9.53 µM (active). For `CN(C)Cc1c(C(=O)NCCOc2ccc(C(=O)NO)cc2)oc2ccccc12`, the “activity change, negative = inhibition” value is 455% (inactive).

Consider `CCc1ccc2c(c1)-c1ccccc1S(=O)(=O)N2CC(=O)N1CCCCC1`, for which the “activity change, negative = inhibition” value is 39.9% (inactive). For `Cc1ccc(-n2ncc3c(N(CCO)Cc4ccccc4)ncnc32)cc1`, the “activity change, negative = inhibition” value is 15.7% (inactive). Consider `NC(=O)Nc1cc(-c2ccc(CN3CCOCC3)cc2)sc1C(N)=O`, for which the “activity change, negative = inhibition” value is 16.2% (inactive). For `CCCS(=O)(=O)NCCc1sc2nc(-c3ccc(F)cc3)nn2c1C`, the “activity change, negative = inhibition” value was -27.6% (inactive). Regarding `COc1ccc(C2C=C(c3ccc(Br)cc3)Nc3nnnn32)c(OC)c1` (stereo not drawn), the “activity change, negative = inhibition” value is -7.4% (inactive). On the same count and under the same terms, as for `CC(C)[C@H](CO)Nc1nc(Nc2ccc(C(=O)O)c(Cl)c2)c2ncn(C(C)C)c2n1`, the figure is -5.69% (inactive); as for `CCN(CC)CCOc1ccc(C(=C(Cl)c2ccccc2)c2ccccc2)cc1`, -9.4% (inactive); as for `COc1ccccc1N1CCN(S(=O)(=O)c2ccc(F)c(C(=O)Nc3ccc(Cl)cc3C(F)(F)F)c2)CC1`, -15.9% (inactive). The same measure, in the same setting: the value for `O=C(O)c1cc(-n2c(/C=C\c3ccc(F)cc3)nc3ccccc3c2=O)ccc1Cl` was 17.8% (inactive); that for `O=C(NCc1ccccc1)c1cc2ccc3cccnc3c2[nH]1` was 51.7% (inactive); that for `CCS(=O)(=O)N1CC(CC#N)(n2cc(-c3ncnc4[nH]ccc34)cn2)C1` was 76.1% (inactive). Consider `COc1ccc(-n2c(/C=C/c3cccc4ccccc34)nc3ccccc3c2=O)cc1Cl`, for which the “activity change, negative = inhibition” value is -19.7% (inactive).

For `O=C(NCc1cccnc1)C(=O)NCC(c1cccnc1)N1CCN(c2ccccc2F)CC1` (stereo not drawn), the “activity change, negative = inhibition” value is -17.6% (inactive). With `O=C(C=Cc1ccc(CN(CCO)CCc2c[nH]c3ccccc23)cc1)NO`, the “activity change, negative = inhibition” value is 335% (inactive).

In the case of `Cc1ccc(CN(C(=O)COc2cccc(Cl)c2)c2ccccn2)o1`, the “activity change, negative = inhibition” value is -16.3% (inactive).

For the compound `C=Cc1ccc(Cn2c(C(=O)O)c(CNCc3ccccc3)c3ccc(C)cc32)cc1`, the Potency was 21.3 µM (active). `CCOC(=O)C1CCN(C(=O)Cn2c(-c3cccs3)cc3cc(Cl)ccc32)CC1`: the “activity change, negative = inhibition” value was -21.2% (inactive). Same read-out and setting: as for `CC(=O)Nc1ccc(S(=O)(=O)Nc2cc(-c3cn4ccccc4n3)ccc2C)cc1`, the figure is 10.7% (inactive); as for `CCC(=O)N1CCc2cc(S(=O)(=O)NCCC(=O)Nc3ccc(CC)cc3)ccc21`, -15.9% (inactive). Turning to `CCN(CC)S(=O)(=O)c1ccc(NC(=O)CCc2c(C)nc3cc(-c4ccc(Cl)cc4)nn3c2C)cc1`, the Potency was 0.301 µM (active).
